Experimental data taken from PubChem BioAssay (NCATS).
Inconclusive results are not listed. Where a call stands in place of a potency, no number is given. Unmarked numbers belong to inactive results. Active and inactive are the calls of the source. The call rests on the fitted dose curve; in most records, active means well fitted curve in the direction sought with a large enough effect; inconclusive means small, poorly fitted or top-dose-only effect, or another doubt; inactive means no such curve, though single readings can be large; an effect the other way counts as inactive or inconclusive.

Key:
[1] = P-glycoprotein substrates identified in KB-8-5-11 adenocarcinoma cell line, qHTS therapeutic library screen (AID 1346987); conditions: KB-8-5-11 (P-gp overexpressing) viability, CellTiter-Glo, 72 h; series mostly up to 44.5 µM; further: nearly all actives have a fitted effect of over 65% in size
Summary of the method: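 KB-8-5-11: colchicine-selected sub-line of KB-3-1 over-expressing P-gp; assay medium lacked colchicine. 72 h drug exposure at 37 degree C, CellTiter-Glo.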

[2] = test system: Zika virus NS2B-NS3 protease (unlinked complex); assay: Primary screen GU Rhodamine qHTS for Zika virus inhibitors: Unlinked NS2B-NS3 protease assay (AID 1347159); conditions: Recombinant ZIKV NS2B-NS3 protease, Rhodamine110 substrate fluorescence; series mostly up to 107 µM; further: nearly all actives have a fitted effect of over 60% in size
Summary of the method: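 Percent inhibition derives from the 15-min fluorescence change (ex 480, em 540 nm), normalized to no-enzyme and no-inhibitor wells. Reactions contained 25 nM NS2B-NS3 complex and 1.5 microM substrate in 10 mM Tris-HCl pH 8.0.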

[3] = test system: Zika virus NS2B-NS3 protease (linked construct); assay: Primary screen NINDS Rhodamine qHTS for Zika virus inhibitors (AID 1347160); conditions: purified NS2B-NS3 protease, Rhodamine110 substrate fluorescence; series mostly up to 33.1 µM; further: nearly all actives have a fitted effect of over 55% in size
Summary of the method: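 In 10 mM Tris-HCl pH 8.0 containing 0.01% Tween 20, linked NS2B-NS3 protease (25 nM final) is exposed to test compounds for 15 min. Cleavage of 1.5 microM Rhodamine110 substrate is tracked by fluorescence over 15 min.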
Potency means the concentration at half of the fitted maximal effect.

SMILES	activity change, negative = cytotoxicity [1]	Potency [2]	Potency [3]	Potency [1]	activity change, negative = inhibition [2]	outcome [1]
CC(=O)O[C@@H](C[C@@H]1C=C(C)C(=O)O1)[C@H](C)[C@H]1CCC2[C@@]3(C)CC[C@H](O[C@@H]4O[C@H](CO)[C@@H](O)[C@H](O)[C@H]4O[C@@H]4O[C@@H](C)[C@H](O)[C@@H](O)[C@H]4O)C(C)(C)C3CC[C@@]2(C)[C@@]12COC(=O)C2 (some centres undefined)	-0.38% [at 9.29 µM]	inactive	inactive			
CC1(C)CCC[C@@]2(C)[C@H]1[C@H](O)C=C(CO)[C@]2(O)CO		inactive	inactive	inactive		
C[C@@H]1CC[C@]2(C(=O)O[C@@H]3O[C@H](CO[C@@H]4O[C@H](CO)[C@@H](O[C@@H]5O[C@@H](C)[C@H](O)[C@@H](O)[C@H]5O)[C@H](O)[C@H]4O)[C@@H](O)[C@H](O)[C@H]3O)CC[C@]3(C)C(=CCC4[C@@]5(C)C[C@@H](O)[C@H](O)[C@@](C)(CO)C5CC[C@]43C)C2[C@H]1C (some centres undefined)	2.95% [at 9.29 µM]	inactive	inactive			
C=C(C)[C@@]1(O)C[C@@]2(C)C(=CC1=O)CC[C@@H](O)[C@@H]2C		inactive	inactive	inactive		
CC(O)C(O)/C=C/C=C/C(=O)O[C@@H]1C=C(C(=O)O)[C@](O)(CO)[C@@]2(C)CCCC(C)(C)[C@H]12 (some centres undefined)		inactive	inactive	inactive		
COc1cc(Nc2nc3c(s2)CCCC3c2ccccc2)ccc1-n1cnc(C)c1 (centres undefined)	-10.2% [at 9.29 µM]		inactive		-0.986% [at 19.1 µM]	
C=C1C(OC(C)=O)CCC2(C)CCC(C(C)(C)O)CC12 (centres undefined)		inactive	inactive	inactive		
CC1=C(CO)CC(C(C)C2CCC3C4CC=C5CC(OC6OC(COC7OC(CO)C(O)C(O)C7O)C(O)C(O)C6O)CC(O)C5(C)C4CCC23C)OC1=O (centres undefined)		inactive	inactive	inactive		
Fc1cccc(CN(C2=NCCN2)c2c(Cl)cccc2Cl)c1		inactive	inactive	inactive		
COc1ccc(/C=C/C(=O)O[C@@H]2[C@@H](O[C@@H]3O[C@H](CO)[C@@H](O)[C@H](O)[C@H]3O)[C@@H](O)[C@H](O[C@H]3C4C=CO[C@@H](O[C@@H]5O[C@H](CO)[C@@H](O)[C@H](O)[C@H]5O)C4[C@@]4(CO)O[C@@H]34)O[C@H]2C)cc1 (some centres undefined)	2.62% [at 9.29 µM]	inactive	inactive			
COc1ccc(C2COc3cc(O)ccc3C2)c(O)c1OC (centres undefined)		inactive	inactive	inactive		
COC(=O)C1C(c2ccc(O)cc2)C(C(=O)O)C1c1ccc(O)cc1 (centres undefined)		inactive	inactive	inactive		
CC(O)C1CCC2C3CCC4CC(OC5OC(C(=O)O)C(O)C(O)C5O)CCC4(C)C3CCC12C (centres undefined)		inactive	inactive	inactive		
COc1cc(-c2ccc(O)cc2)c(OC)c(O)c1C1=CC(=O)OC1CC(=O)O (centres undefined)		inactive	inactive	inactive		
FC(F)(F)c1nnc2c(Sc3ccccc3)nc3ccc(Cl)cc3n12		inactive	inactive	4.61 µM (active)		
O=C(Cc1ccc(Cl)cc1)Nc1cnccc1C(=O)O		inactive	inactive	inactive		
CC(NC(=O)CC(=O)O)C(=O)Nc1ccccc1C(N)=O (centres undefined)		inactive	inactive	inactive		
O=C(O)Cc1cn([C@@H]2OC[C@@H](O[C@@H]3O[C@H](CO)[C@@H](O)[C@H](O)[C@H]3O)[C@H](O)[C@H]2O[C@@H]2O[C@H](CO)[C@@H](O)[C@H](O)[C@H]2O)c2ccccc12		inactive	inactive	inactive		
C/C=C1/CC2C(=O)Nc3cc(O)c(OC)cc3C(=O)N2C1 (centres undefined)		inactive	inactive	inactive		
C[C@]1(OC(=O)/C=C/c2ccccc2)C[C@@H](O)[C@]2(O)C=CO[C@@H](O[C@@H]3O[C@H](CO)[C@@H](O)[C@H](O)[C@H]3O)[C@@H]21		inactive	inactive	inactive		
C=C1CC[C@@]2(OC1)O[C@H]1CC3C4CC=C5C[C@@H](O[C@@H]6O[C@@H](C)[C@H](O)[C@@H](O)[C@H]6O)C[C@@H](O[C@@H]6O[C@H](C)[C@H](O)[C@H](O)[C@H]6O[C@@H]6O[C@@H](C)[C@H](O)[C@@H](O)[C@H]6O)[C@]5(C)C4CC[C@]3(C)[C@H]1[C@@H]2C (some centres undefined)	5.67% [at 9.29 µM]	inactive	inactive			
CC(C)(C)NS(=O)(=O)c1ccc(-c2ccc3[nH]nc(N)c3c2)cc1		inactive	inactive	inactive		
CCOc1nc2c(N)ncnc2n1CC		inactive	inactive	inactive		
CC1(C)CC[C@]2(C(=O)O)[C@H](O)C[C@]3(C)C(=CCC4[C@@]5(C)CC[C@H](O[C@@H]6OC[C@@H](O)[C@H](O)[C@H]6O)[C@@](C)(C(=O)O)C5CC[C@]43C)[C@@H]2C1 (some centres undefined)		inactive	inactive	inactive		
CC1(C)CC2C3=CCC4[C@@]5(C)CC[C@H](OC6OCC(O)C(OC7OC(CO)C(O)C(O)C7O)C6O)C(C)(C)C5CC[C@@]4(C)[C@]3(C)C[C@H](O)[C@@]2(CO)[C@H](OC(=O)c2ccccc2)C1 (some centres undefined)	-4.21% [at 9.29 µM]	inactive	inactive			
COc1ccc2[nH]c(S(=O)Cc3ncc(C)c(OC)c3C)nc2c1 (centres undefined)		inactive	inactive	inactive		
C[C@@H]1O[C@@H](O[C@H]2[C@H](OC(=O)[C@]34CCC(C)(C)C[C@H]3C3=CCC5[C@@]6(C)C[C@@H](O)[C@@H](O)[C@@](C)(CO)C6[C@H](O)C[C@@]5(C)[C@]3(C)CC4)OC[C@H](O)[C@@H]2O)[C@H](O)[C@H](O)[C@H]1O[C@@H]1OC[C@@H](O)[C@H](O[C@H]2O[C@H](C)[C@@H](O)[C@H](O)[C@@H]2O)[C@H]1O (some centres undefined)	2.85% [at 9.29 µM]	inactive	inactive			

SMILES	activity change, negative = cytotoxicity [1]	Potency [2]	Potency [3]	Potency [1]	activity change, negative = inhibition [2]	outcome [1]
COC(=O)C(CC1(O)c2ccccc2N2C(=O)C(C)(C)N(O)C21)n1cnc2ccccc2c1=O (centres undefined)		inactive	inactive	inactive		
CCC(=O)N1CCc2cc(OC)c(O)cc2C1		inactive	inactive	inactive		
O=C(NC1CCN(CC(F)(F)F)CC1)c1ccc(-c2cccc(F)c2)nc1		inactive	inactive	inactive		
C/C=C1/C[N+](C)([O-])C2Cc3c([nH]c4ccccc34)C(=O)CC1C2C(=O)OC (centres undefined)		inactive	inactive	inactive		
Cc1oc2nc3c(c(NC(=O)CN4CCCC4=O)c2c1C)CCCC3		inactive	inactive	inactive		
Cc1nc2ccccc2c(-c2ccc3c4c(ccnc24)CCO3)c1[C@H](OC(C)(C)C)C(=O)O		inactive	inactive	inactive		
C/C=C1\[C@H](O[C@@H]2O[C@H](CO)[C@@H](O)[C@H](O)[C@H]2O)OC=C(C(=O)O)[C@H]1CC(=O)OCCc1ccc(O)cc1		inactive	inactive	inactive		
Oc1ccccc1-c1cc(-c2ccccc2F)[nH]n1		inactive	inactive	inactive		
O=C(/C=C/c1ccc(O)cc1)O[C@H]1[C@H](OC2CCCCC2O)O[C@H](CO)[C@@H](O)[C@@H]1O (some centres undefined)		inactive	inactive	inactive		
On1ncc(C2CCNCC2)c1-c1cccc(-c2ccccc2)c1		inactive	inactive	inactive		
COc1ccc([C@H]2OC[C@H]3[C@@H]2CO[C@@H]3c2ccc(O[C@@H]3O[C@H](CO)C(O)[C@H](O)[C@H]3O)c(OC)c2)cc1OC (some centres undefined)		inactive	inactive	inactive		
C/C=C/C=C/C(O)=C1/C(=O)[C@]2(C)C3/C(=C(O)/C=C/C=C/C)C(=O)C4(C)C1[C@]1(C)O[C@@]4(O)[C@@]3(C)O[C@@]12O		inactive	inactive	inactive		
O=C(OC[C@H]1O[C@H](O[C@H]2CO[C@H](CO)[C@@H](O)[C@@H]2O)[C@H](O)[C@@H](O)[C@H]1O)c1ccccc1		inactive	inactive	inactive		
O=C(Nc1cc(-c2ccccc2)nn1-c1ccccc1)c1ccc([N+](=O)[O-])cc1		inactive	inactive	inactive		
CCOC(=O)C(CCc1ccccc1)NC(C)C(=O)N1Cc2ccccc2CC1C(=O)O (centres undefined)		inactive	inactive	inactive		
C=CC1(C)CC=C2C(CCC3C(C)(C(=O)O)CCCC23C)C1 (centres undefined)		5.62 µM (active)	14.1 µM (active)	inactive		
COC(=O)C1C(O)CCC2CN3CCc4c([nH]c5ccccc45)C3CC21 (centres undefined)		12.6 µM (active)	inactive	inactive		
C=C1CC[C@]2(C(=O)O[C@@H]3O[C@H](CO)[C@@H](O)[C@H](O)[C@H]3O)CC[C@]3(C)C(=CCC4[C@@]5(C)C[C@H](O)[C@@H](O[C@@H]6O[C@H](C(=O)O)[C@@H](O)[C@H](O)[C@H]6O)[C@](C)(C=O)C5CC[C@]43C)C2C1 (some centres undefined)		inactive	inactive			inactive [at 9.29 µM]
C[C@]12CCC[C@](C)(C(=O)O)C1CCC13CC(CO)C(CCC12)C3 (some centres undefined)		inactive	inactive	inactive		
COc1cc(/C=C/C(=O)O[C@@H]2C[C@@](O)(C(=O)O)C[C@@H](O)[C@@H]2O)ccc1O		inactive	inactive	inactive		
COc1ccc(N2CCN(CCCNC(=O)Cn3c(=O)c4cccn4c4c(C)ccnc43)CC2)cc1		inactive	inactive	inactive		
CC1=CC2=C(C)C(=O)[C@](C)(O)[C@H](O)C2=CO1		inactive	inactive	inactive		
CCC1(O)CC2c3cc(OC)c(OC)cc3CCN2CC1CC(C)C (centres undefined)		inactive	inactive	inactive		
CC1=C2C[C@@]3(C)[C@@H](CCC[C@@H]3C)C[C@@]2(O)OC1=O		inactive	inactive	inactive		
CC(C)(O)[C@@H]1CC[C@]2(CO)[C@@H](O)CC[C@](C)(O)[C@H]2[C@@H]1O[C@@H]1O[C@H](CO)[C@@H](O)[C@H](O)[C@H]1O		inactive	inactive	inactive		
C[C@@H]1O[C@@H](O[C@H]2[C@H](O)[C@@H](O[C@@H]3O[C@H](CO)[C@H](O)[C@H](O)[C@H]3O)[C@H](O[C@H]3CC[C@@]4(C)C(CC[C@]5(C)C4CC=C4[C@@H]6CC(C)(C)CC[C@]6(C(=O)O[C@@H]6O[C@H](CO)[C@@H](O)[C@H](O)[C@H]6O)CC[C@]45C)C3(C)C)O[C@@H]2C(=O)O)[C@H](O)[C@H](O)[C@H]1O (some centres undefined)	2.63% [at 9.29 µM]	inactive	inactive			
